Screen size: about 320,000 compounds; about 560 (0.17%) were called active.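 Rule for the calls: active = inhibition above the campaign's mean inhibition across all tested compounds plus 3 SD (cut at about 9.5% in these data); inactive = the rest.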 The list comes from a sample in which actives are over-represented; it also holds similar structures and randomly drawn compounds.
biological target: Serine/threonine-protein phosphatase 5 (Homo sapiens) (UniProt P53041); assay: inhibition of human PP5 catalytic activity – biochemical, fluorescence, primary screen (AID 1987); settings: purified PP5c, OMFP substrate fluorescence; at 6.7 µM; hits give high values;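 note: 0% = DMSO only and 100% = 100 µM cantharidin control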
Sequence (P53041 whole entry, looked up): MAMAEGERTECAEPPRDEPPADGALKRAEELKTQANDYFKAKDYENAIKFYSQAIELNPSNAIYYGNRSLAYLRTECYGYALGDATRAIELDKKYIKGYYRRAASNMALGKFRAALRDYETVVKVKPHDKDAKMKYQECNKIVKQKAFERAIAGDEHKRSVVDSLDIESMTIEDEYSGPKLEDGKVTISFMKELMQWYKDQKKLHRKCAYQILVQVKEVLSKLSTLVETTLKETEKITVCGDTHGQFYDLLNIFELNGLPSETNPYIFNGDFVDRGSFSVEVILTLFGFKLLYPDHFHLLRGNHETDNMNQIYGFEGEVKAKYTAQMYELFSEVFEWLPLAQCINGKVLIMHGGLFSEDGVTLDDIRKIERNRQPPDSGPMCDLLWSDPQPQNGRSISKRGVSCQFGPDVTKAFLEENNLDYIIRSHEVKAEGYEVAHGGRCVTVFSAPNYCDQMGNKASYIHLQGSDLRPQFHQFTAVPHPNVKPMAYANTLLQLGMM

**Q.** For `COc1cccc(CNC(=O)CCC2CCCN(C(=O)c3cc(C)[nH]n3)C2)c1` (centres undefined), which inhibition is on record?
**A.** Its inhibition is -3.1% (inactive).

**Q.** `COc1cc(C(F)(F)F)c(C(=O)N(C)c2ccc(Cl)cc2)cn1` was tested. Which inhibition did it give?
**A.** The inhibition was 11.3% (active).

**Q.** Which inhibition does the source give for `CC(C)(C)C(=O)NNC(=O)c1ccc(Oc2cc(Cl)cc(Cl)c2)o1` here?
**A.** Its inhibition is -2.8% (inactive).

**Q.** With `CCC(C(=O)NCCC(C)C)N(Cc1ccccc1Cl)C(=O)c1snc(C(N)=O)c1N` (centres undefined) as the molecule, how does the inhibition read?
**A.** Its inhibition is -2.16% (inactive).

**Q.** `COCCN(C(=O)COC(=O)Cc1cccc(OC)c1)c1c(N)n(Cc2ccccc2)c(=O)[nH]c1=O` was tested. Which inhibition did it give?
**A.** The inhibition was -0.76% (inactive).

**Q.** How did the inhibition turn out when `COc1ccc(C(=O)NCc2ccc(C)cc2)cc1S(=O)(=O)N1CCCC1` was run?
**A.** The inhibition was -1.31% (inactive).

**Q.** For `CC1CCCC(C)N1C(=O)COC(=O)COc1ccccc1C#N` (centres undefined), which inhibition is on record?
**A.** Its inhibition is -0.87% (inactive).

**Q.** Which inhibition does the source give for `COC(=O)c1cc(NC(=O)C2C3C=CC(C3)C2C(=O)O)cc(C(=O)OC)c1` (centres undefined) here?
**A.** The inhibition was 1.39% (inactive).

**Q.** With `C[C@H](NC(=O)c1[nH]cnc1C(=O)Nc1nccs1)c1ccccc1` as the molecule, how does the inhibition read?
**A.** Its inhibition is 1.13% (inactive).

**Q.** For `CCN(CC)C(=O)CSc1nnc(CNc2ccc(F)cc2)n1Cc1ccco1`, which inhibition is on record?
**A.** The inhibition was 3.87% (inactive).

**Q.** For `O=C(O)c1cc(S(=O)(=O)Nc2ccc3cn[nH]c3c2)ccc1Br`, which inhibition is on record?
**A.** The inhibition was 4.94% (inactive).

**Q.** `CN(CC(=O)NCc1ccc(Cl)cc1)S(=O)(=O)c1cccs1` was tested. Which inhibition did it give?
**A.** Its inhibition is 3.27% (inactive).

**Q.** `Oc1c(C(c2ccccn2)N2CCOCC2)ccc2cccnc12` (centres undefined) was tested. Which inhibition did it give?
**A.** The inhibition was 11.2% (active).

**Q.** Which inhibition does the source give for `CC1Cc2cc(/C(O)=C3\C(=O)C(=O)N(Cc4cccnc4)C3c3ccccc3F)ccc2O1` (centres undefined) here?
**A.** The inhibition was -0.96% (inactive).

**Q.** For `O=C(C1=C[C@H](C2CC2)C[C@H](OCc2ccc(CO)cc2)O1)N1CCN(Cc2ccccc2)CC1`, which inhibition is on record?
**A.** The inhibition was 1.72% (inactive).

**Q.** With `O=C1C=C(c2cccc(Br)c2)C[C@@H](c2ccc(F)cc2)C1` as the molecule, how does the inhibition read?
**A.** The inhibition was 2.74% (inactive).

**Q.** For `FC(F)(F)c1ccc2nnc(-c3c(Cl)cccc3Cl)n2c1`, which inhibition is on record?
**A.** Its inhibition is -1.13% (inactive).

**Q.** For `CCN(CC(=O)NC1CCS(=O)(=O)C1)c1nc(-c2cccnc2)nc2ccccc12` (centres undefined), which inhibition is on record?
**A.** The inhibition was -1.12% (inactive).

**Q.** How did the inhibition turn out when `CC1CCCCC1NC(=O)C1CCCN1S(=O)(=O)c1cccc2nsnc12` (centres undefined) was run?
**A.** The inhibition was -5.55% (inactive).

**Q.** Which inhibition does the source give for `COc1ccc(NC(=O)CCCC(=O)c2ccccc2)cc1` here?
**A.** The inhibition was 0.28% (inactive).

**Q.** `CN(c1ccccc1)S(=O)(=O)c1ccc(NC(=O)COc2ccccc2)cc1` was tested. Which inhibition did it give?
**A.** The inhibition was 10.2% (active).

**Q.** How did the inhibition turn out when `Cc1c(C)c2c(OCC(=O)N[C@@H](C(=O)O)c3ccccc3)cc3c(c2oc1=O)CCC(C)(C)O3` was run?
**A.** The inhibition was 2.43% (inactive).

**Q.** With `O=Cc1cn(-c2ccccc2)nc1-c1ccccn1` as the molecule, how does the inhibition read?
**A.** Its inhibition is 0.89% (inactive).

**Q.** `Cc1cccc(S(=O)(=O)N2CN(CC3CCCO3)c3nc4ccccc4nc32)c1` (centres undefined) was tested. Which inhibition did it give?
**A.** The inhibition was 3.91% (inactive).

**Q.** How did the inhibition turn out when `CC(C)Oc1ccc(C(CC(=O)N2CCOCC2)C(C)C)cc1` (centres undefined) was run?
**A.** Its inhibition is 0.66% (inactive).

**Q.** How did the inhibition turn out when `CCCCN(C(=O)c1ccc(OC(F)(F)F)cc1)c1c(N)n(CCC)c(=O)[nH]c1=O` was run?
**A.** The inhibition was 2.07% (inactive).

**Q.** With `CC(=O)c1c(C)[nH]c(C(=O)Nc2cc(S(=O)(=O)N(C)C)ccc2C)c1C` as the molecule, how does the inhibition read?
**A.** Its inhibition is 3.8% (inactive).

**Q.** Which inhibition does the source give for `COc1cc(OC)cc(-c2cc3nc(C4CCN(C(=O)OC(C)(C)C)CC4)cc(=O)n3[nH]2)c1` here?
**A.** The inhibition was -0.26% (inactive).

**Q.** For `O=C(Nc1ccccc1F)C1C2C=CC3(O2)C1C(=O)N(c1cccnc1)C3C(=O)NC1CCCCC1` (centres undefined), which inhibition is on record?
**A.** Its inhibition is 2.73% (inactive).

**Q.** For `CCn1nnc(NC(=O)c2cc(Cl)c(OC)c(Cl)c2)n1`, which inhibition is on record?
**A.** The inhibition was 0.92% (inactive).

**Q.** Which inhibition does the source give for `CCc1nnc(NC(=O)c2cc(S(=O)(=O)N3CCCCC3)ccc2C)s1` here?
**A.** Its inhibition is 3.35% (inactive).

**Q.** How did the inhibition turn out when `O=Cc1c(Nc2ccccc2Cl)nc2ccccn2c1=O` was run?
**A.** The inhibition was -0.13% (inactive).

**Q.** Which inhibition does the source give for `CCOC(=O)Nc1ccc2c(c1)N(C(=O)CCCl)c1ccccc1[S@]2=O` here?
**A.** The inhibition was -0.16% (inactive).

**Q.** `Nc1nnc(SCC(=O)OCc2ccc(Cl)c(Cl)c2)s1` was tested. Which inhibition did it give?
**A.** Its inhibition is 1.15% (inactive).

**Q.** With `Cc1cccn2cc(-c3cccc(S(=O)(=O)N4CCCCC4)c3)nc12` as the molecule, how does the inhibition read?
**A.** Its inhibition is 0.22% (inactive).

**Q.** With `C[C@H]1[C@H]2c3nc4ccccc4n3C[C@H]1ON2C1CCCCC1` as the molecule, how does the inhibition read?
**A.** Its inhibition is -1.65% (inactive).

**Q.** Which inhibition does the source give for `O=C(NCCCN1CCOCC1)c1ccc2c(c1)N(Cc1cccc(F)c1)C(=O)c1ccccc1S2` here?
**A.** Its inhibition is -0.03% (inactive).

**Q.** For `COc1cccc(OC)c1CN(C)C(=O)c1cnccc1C(F)(F)F`, which inhibition is on record?
**A.** Its inhibition is 0.42% (inactive).

**Q.** With `CC(C(=O)c1ccc(-c2ccccc2)cc1)[n+]1cccc(Br)c1` (centres undefined) as the molecule, how does the inhibition read?
**A.** Its inhibition is 0.21% (inactive).

— PubChem BioAssay AID1987 (The Scripps Research Institute Molecular Screening Center, 2009)
